Test results taken from PubChem BioAssay (NCI).
This is part of a sample that, as a whole, favours compounds with a hit. Of some 83,000 tested, about 20% had one in any assay.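 Percent growth is the endpoint: 0 to 100 indicates growth inhibition (40 means 60% inhibition), 0 means no net growth, and negative values indicate cell death.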 Unmarked numbers belong to inactive results. The source made the active and inactive calls. How the source made its calls: active means growth percent below 10; inactive means the rest.

Tests used:
Test in all cases: NCI-60 one-dose screen, 48 h (100 = growth as untreated, 0 = no growth, -100 = all killed)
Conditions in all cases: 10 µM
EKVX NSCLC = test system: EKVX NSCLC
SN12C renal = test system: SN12C renal
UO-31 renal = test system: UO-31 renal
TK-10 renal = test system: TK-10 renal
ACHN renal = test system: ACHN renal
CAKI-1 renal = test system: CAKI-1 renal
A498 renal = test system: A498 renal
CCRF-CEM leukemia = test system: CCRF-CEM leukemia
MOLT-4 leukemia = test system: MOLT-4 leukemia
SR leukemia = test system: SR leukemia
RPMI-8226 leukemia = test system: RPMI-8226 leukemia
OVCAR-8 ovarian = test system: OVCAR-8 ovarian
OVCAR-5 ovarian = test system: OVCAR-5 ovarian
OVCAR-4 ovarian = test system: OVCAR-4 ovarian
SK-OV-3 ovarian = test system: SK-OV-3 ovarian
IGROV1 ovarian = test system: IGROV1 ovarian
OVCAR-3 ovarian = test system: OVCAR-3 ovarian
HS 578T breast = test system: HS 578T breast
NCI/ADR-RES ovarian = test system: NCI/ADR-RES ovarian

| SMILES | growth (EKVX NSCLC) | growth (SN12C renal) | growth (UO-31 renal) | growth (TK-10 renal) | growth (ACHN renal) | growth (CAKI-1 renal) | growth (A498 renal) | growth (CCRF-CEM leukemia) | growth (MOLT-4 leukemia) | growth (SR leukemia) | growth (RPMI-8226 leukemia) | growth (OVCAR-8 ovarian) | growth (OVCAR-5 ovarian) | growth (OVCAR-4 ovarian) | growth (SK-OV-3 ovarian) | growth (IGROV1 ovarian) | growth (OVCAR-3 ovarian) | growth (HS 578T breast) | growth (NCI/ADR-RES ovarian) |
| --- | --- | --- | --- | --- | --- | --- | --- | --- | --- | --- | --- | --- | --- | --- | --- | --- | --- | --- | --- |
| O=S(=O)(Nc1ncccn1)c1ccc(-n2c(-c3ccccc3)nc(-c3ccccc3)c2-c2ccccc2)cc1 | 76.9% | 92.4% | 62.2% | 94.6% | 97.3% | 84.2% | 81.9% | 75.7% | 92.1% | 81.8% | 71.1% | 97.4% | 104% | 94.1% | 101% | 103% | 113% | 81% | 95.3% |
| O=S(=O)(c1ccc(Cl)cc1)c1nc(-c2ccccc2)oc1S(=O)(=O)c1ccc(Cl)cc1 | 92.1% | 89.5% | 64.4% | 97.8% | 91.9% | 85.8% | 122% | -28.1% (active) |  |  | 36.3% | 81.5% | 101% | 92.8% | 94% | 91.7% | 89.1% | 87.4% | 81.2% |
| COc1ccc(C=CC(=O)c2ccc(-n3c(C)nc4c(cnn4-c4ccccc4)c3=O)cc2)cc1 | 42.9% | 81.6% |  | 86.8% | 71% | 75% | 104% | 46.4% | 44.7% |  | -18.8% (active) | 83.4% | 111% | 65.7% | 123% | 92.7% | 61% | 85.5% | 62.3% |
